HEK cytotox: Cytotoxic Profiling in HEK 293 Cell Line of Diverse Libraries Using Quantitative High-Throughput Screening. HEK 293 viability, ATP luminescence (CellTiter-Glo), 48-72 h. 94,000 compounds, 6.6% hits. Potency, µM (top dose mostly 115 µM), inactives show at the top dose activity change, negative = cytotoxicity, hits mostly inhibitors; further: nearly all actives have a fitted effect of over 60% in size
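CellTiter-Glo luminescence (cellular ATP) was read after 48 or 72 hr of compound exposure at 37 degree Celsius. Cells were HEK 293 plated at 250 cells/well.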
NIH3T3 tox: Cytotoxic Profiling in NIH 3T3 Cell Line of Diverse Libraries Using Quantitative High-Throughput Screening | Potency, µM (highest dose often 96.7 µM), without a hit: at the top dose activity change, negative = cytotoxicity, actives largely listed as inhibitors | NIH 3T3 viability, CellTiter-Glo ATP luminescence, 48-72 h | 94,000 compounds, 4.3% hits; further: nearly all actives have a fitted effect of over 55% in size
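NIH 3T3 cells at 400 cells/well received 23 nL of compound by pintool and were incubated 48 or 72 h at 37 °C. Viability was read as ATP-coupled CellTiter-Glo luminescence.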
hNpr1 antagonist: Natriuretic polypeptide receptor (hNpr1) antagonism - Primary qHTS. Atrial natriuretic peptide receptor 1 (Homo sapiens), P16066. HEK293 hNpr1 GloSensor cGMP, ANP-stimulated luminescence. Potency, µM (doses to about 46.3 µM), inactives show top-dose activity change, negative = inhibition, usual class: inhibitors. 76,000 compounds, 1.6% hits. AID 1347048, 2019; calls by dose curve; further: nearly all actives have a fitted effect of over 60% in size
Target sequence (P16066 whole entry, looked up): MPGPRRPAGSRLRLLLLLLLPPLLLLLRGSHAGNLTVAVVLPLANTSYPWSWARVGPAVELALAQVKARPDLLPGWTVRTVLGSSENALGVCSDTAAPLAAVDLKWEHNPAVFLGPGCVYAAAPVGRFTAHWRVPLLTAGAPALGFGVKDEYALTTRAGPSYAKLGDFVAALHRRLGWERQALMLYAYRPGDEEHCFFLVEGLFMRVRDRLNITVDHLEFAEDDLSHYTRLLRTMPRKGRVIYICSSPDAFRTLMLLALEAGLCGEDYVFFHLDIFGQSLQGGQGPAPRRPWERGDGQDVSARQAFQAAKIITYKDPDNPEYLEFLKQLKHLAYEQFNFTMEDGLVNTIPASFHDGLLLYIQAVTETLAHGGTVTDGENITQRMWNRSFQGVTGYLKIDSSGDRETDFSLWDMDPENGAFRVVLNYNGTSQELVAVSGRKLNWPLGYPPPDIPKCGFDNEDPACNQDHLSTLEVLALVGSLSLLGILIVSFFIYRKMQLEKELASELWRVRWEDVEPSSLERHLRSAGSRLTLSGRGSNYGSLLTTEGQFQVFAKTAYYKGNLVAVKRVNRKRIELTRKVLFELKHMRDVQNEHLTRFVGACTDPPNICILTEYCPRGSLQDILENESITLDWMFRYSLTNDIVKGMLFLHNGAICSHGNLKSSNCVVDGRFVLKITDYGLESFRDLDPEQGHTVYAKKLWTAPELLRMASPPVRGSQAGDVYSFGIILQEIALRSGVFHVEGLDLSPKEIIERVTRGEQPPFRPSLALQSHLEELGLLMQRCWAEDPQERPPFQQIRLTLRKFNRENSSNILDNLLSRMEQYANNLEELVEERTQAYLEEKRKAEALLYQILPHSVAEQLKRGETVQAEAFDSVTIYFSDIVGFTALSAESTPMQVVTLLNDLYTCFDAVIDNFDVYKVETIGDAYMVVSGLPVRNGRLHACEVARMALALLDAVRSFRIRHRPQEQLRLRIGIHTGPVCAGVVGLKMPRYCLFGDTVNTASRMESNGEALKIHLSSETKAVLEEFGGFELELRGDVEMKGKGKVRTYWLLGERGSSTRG
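Compound pre-incubated 30 min at room temperature on GloSensor-loaded HEK293 cells stably carrying hNpr1 and the pGS-40F cGMP biosensor. Stimulation uses hNppA at 0.1 nM final; luminescence is taken at baseline and 20 min post-agonist.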
FLuc inh: Firefly luciferase inhibition profiling of diverse chemical library using quantitative high-throughput screening; Luciferin 4-monooxygenase (Photinus pyralis), P08659; purified P. pyralis luciferase, luminescence, biochemical; Potency, µM (titrated, usually from 115 µM), usual class: inhibitors; 76,000 compounds, 2.5% hits; further: nearly all actives have a fitted effect of over 65% in size
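Cell-free enzyme assay, 10nM P. pyralis luciferase, luciferin and ATP each at 10uM. Inhibition profiled over a 6-point titration, read as luminescence.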
* marks the source's active call; other numbers are inactive results; i = inactive; ? = inconclusive; . = no result shown; [ ] = another dose, or the depositor's remark. Compounds with a hit are over-represented: about 11% of the library has one in this group of screens. Unless noted, the call rests on the fitted dose curve; in most records, active means well fitted curve in the direction sought with a large enough effect; inconclusive means small, poorly fitted or top-dose-only effect, or another doubt; inactive means no such curve, though single readings can be large; an effect the other way counts as inactive or inconclusive. On the % scale 0 is the no-effect control and ±100 the full control effect; potency means the concentration at half of the fitted maximal effect.

SMILES | HEK cytotox | NIH3T3 tox | hNpr1 antagonist | FLuc inh
COC(=O)[C@@H]1Cc2ncn(Cc3ccc(OC)cc3)c2CN1C(=O)CC(C)(C)C | ? | -23%[174 µM] | 0%[70.6 µM] | i
Cc1cccc(C(=O)Nc2cccc(C3OC(=O)N(Cc4ccccc4)C3C(=O)NCC(C)C)c2)c1 (centres undefined) | ? | ? | -3% | ?
O=C1Nc2ccc(-c3ccc4c(c3)OCO4)cc2C(=O)N2CCN(C(=O)c3cccs3)C[C@@H]12 | 32µM* | 35µM* | 6% | i
O=C(NCC1CC1)c1cn2cc(-c3ccccc3)sc2n1 | 100µM* | ? | . | .
CC(=O)N1CCCC1C(=O)N1CCC(N2Cc3cccn3C2=O)CC1 (centres undefined) | -2% | -21% | . | .
O=C(NCC1CC1)C1CCN(c2nc3ncccc3o2)CC1 | -2%[172 µM] | -17%[138 µM] | . | .
Cc1ccc([S+](=O)([O-])NC2CCN(Cc3cccc(-c4cccc(C)c4)c3)CC2)cc1 | 25µM* | 16µM* | . | .
O=C(c1nnc(CN2CCC(F)(F)CC2)n1-c1cccnc1)N1CCC[C@@H]1C(c1ccccc1)c1ccccc1 | -24% | 25µM* | -6% | i
COC(=O)c1ccc2nc(C[C@@H]3C[C@@H](C(C)C)[C@H](CNC4CCN(C(C)=O)CC4)C=C3C)[nH]c2c1 | ? | ? | 1% | i
CN1CC2(CCCN(CC3CC3)C2)c2cc(C(=O)NCCc3ccccc3)ccc21 (centres undefined) | ? | 79µM* | -14%[70.6 µM] | i
CC(C)n1cc(CN2CC[C@@H](c3ccc4ccccc4c3)[C@H](O)C2)cn1 | ? | ? | -12% | i
COc1cccc(CC(=O)N2CCC3(CC2)CC(Cc2nc(-c4ccncc4)no2)CCO3)c1 (centres undefined) | 40µM* | ? | ? | i
COc1cccc(CN2CCC[C@@H](O)[C@H](NC(=O)c3ccc(OCc4ccccc4)cc3)C2)c1 | ? | 35µM* | -15% | i
Cc1cc(Cn2cc3c4c(cccc42)[C@H](CC(C)C)N[C@H](C(=O)NCc2nccs2)C3)no1 | 22µM* | ? | -3% | i
COc1ccc(NC(=O)Cn2c(N3CCN(c4ccccc4)CC3)nc(C)cc2=O)cc1Cl | ? | ? | -15% | i
O=C(NC1CCCN(c2ccc3nnc(C4CC4)n3n2)C1)c1ccc(F)cc1 (centres undefined) | ? | -18% | . | .
Cc1oc2c(c1C(=O)NCCCN1CCCC1=O)CN(Cc1cccc(F)c1)CC2 | ? | -25% | 6% | ?
Cc1nc(C)c(C(=O)N2CCCN(Cc3ccncc3)C(c3ccccc3)CC(=O)NCC2)s1 (centres undefined) | -5% | -6% | 5% | i
CC(C)Cc1cc(CNc2nccc(-c3cc(C(=O)O)ccn3)n2)no1 | -3% | -1% | 0% | ?
c1ccc(C2CCN(c3ccc4nnc(-c5ccccn5)n4n3)CC2)cc1 | 63µM* | 32µM* | -4%[70.6 µM] | i
O=C(NCc1ccccc1)c1ccc2c(c1)n(Cc1ccc(F)cc1)c(=O)c1ccnn12 | 28µM* | 32µM* | 0% | i
CCCNc1cc(N2CCC(CCC(=O)N3CCN(c4ccc(F)cc4)CC3)CC2)ncn1 | ? | 20µM* | 11µM* | ?
O=C1COc2ccc(NCc3cccs3)nc2CN1Cc1ccc(F)cc1 | ? | ? | ? | i
O=c1cc(-c2ccccn2)oc2c(-c3cn[nH]c3)nccc12 | ? | 11µM* | -1%[70.6 µM] | i
Cn1c(C(=O)NCCc2ccccn2)nc2nc(-c3ccccc3)c(Cl)cc21 | ? | ? | -22%[70.6 µM] | 45µM*
SMILES | HEK cytotox | NIH3T3 tox | hNpr1 antagonist | FLuc inh
COc1cccc(NC(=O)Cn2c(-c3cccc(Cl)c3)nc(C)c(CCO)c2=O)c1 | 79µM* | ? | -20% | i
COc1ccc(-n2nc(C)c([C@@H]3C=C[C@@H](NCc4ccccc4)C3)c2C)cc1 | 79µM* | ? | ? | 50µM*
Cc1cnc(-c2ccccc2)n1CCC1CCN(C(=O)C2(c3ccccc3)CC2)CC1 | 35µM* | ? | . | .
O=C(c1ccc(Cl)cc1)N1CC2(CCCN(Cc3ccccn3)C2)Cc2ccccc21 (centres undefined) | 32µM* | ? | . | .
CN(c1cc(=O)c2ccnc(NCc3ccc4c(c3)OCO4)c2o1)C1CCOCC1 | 89µM* | 32µM* | -2%[70.6 µM] | i
O=C(c1ccc(-n2cnnn2)cc1O)N1CCCC(CCc2ccc(F)cc2)C1 (centres undefined) | 35µM* | ? | ? | i
COc1nc2nc(CC3CC3)n(C)c2cc1-c1ccnc(C)c1 | ? | ? | -4%[70.6 µM] | i
c1ccc(-c2cc3c(cn2)CN(Cc2ccc4[nH]ccc4c2)CCN3)cc1 | 50µM* | 25µM* | -5%[70.6 µM] | 56µM*
O=C(Nc1ccc2n(c1=O)C[C@H]1C[C@@H]2CN(C(=O)Nc2ccc(F)cc2)C1)c1ccccc1 | -6% | 22µM* | 1% | i
COC(=O)c1ccc(COCC2=CC(C)(C)Oc3ccc(OC)cc32)cc1 | 35µM* | ? | . | .
O=C(Cc1ccc(Cl)cc1)NC1CCN(c2cc(-c3cccs3)[nH]n2)C1 (centres undefined) | ? | ? | -17% | i
NC(=O)c1cccc(-c2cc(-c3ccncc3)c3cncn3c2)c1 | ? | 35µM* | 2%[70.6 µM] | i
c1ccc(CCn2cnc3cccnc32)cc1 | -26%[230 µM] | -29%[174 µM] | -2%[70.6 µM] | 40µM*
COCC1CN(S(=O)(=O)c2cccc(C)c2)CC12CCOCC2 (centres undefined) | 5% | -11% | -3% | i
O=C(Nc1ccc(Cl)cc1)c1nc2c(o1)CCN(Cc1cccc(O)c1)CC2 | 32µM* | ? | 2µM* | 25µM*
O[C@@H]1C[C@@H](c2nc(-c3ccc(F)cc3)no2)N(Cc2ccc(F)cc2)C1 | 100µM* | ? | -5%[70.6 µM] | i
COCCN1CCOc2nc(-c3cc(F)ccc3OC)ncc2C1=O | ? | ? | 3%[70.6 µM] | i
COc1ccc(-c2nn(-c3ccccc3)cc2CN2CCCC(CO)C2)c(F)c1 (centres undefined) | ? | ? | -2% | i
Cc1noc(C)c1[S+](=O)([O-])N1CCCC2(COc3ccccc3C(=O)N2)C1 (centres undefined) | 22µM* | 35µM* | ? | i
Cc1ccc(NC(=O)c2ccc3c(c2)N(S(C)(=O)=O)CC3)cc1 | ? | -19% | ? | 1.3µM*
C[C@H]1[C@@H]2[C@@H](O)C([C@H](C)C(=O)NC3CCCCC3)CC[C@@]2(C)CC[C@@H]1NC(=O)c1cnccn1 (some centres undefined) | -18% | -19% | -11% | i
O=C(c1ccccc1F)N1CCC(C(=O)N2CCCC2c2nc3ccncc3[nH]2)CC1 (centres undefined) | 5% | -2% | . | .
COc1ccc(CN2CCC(CO)(CN3CCCC3)CC2)cc1C | 89µM* | ? | -1% | i

Source: PubChem
